The record followed here is PubChem BioAssay (NCATS).

Experiment [1] in a line: Cell Viability - BJ (AID 421; calls by dose curve;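 also: potency is read from the fitted curve at half-maximal effect; cells exposed to compound for 40 hours at 37 °C before readout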). Particulars: BJ fibroblast viability, qHTS. Summed up: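 Luminescent ATP signal (CellTiter-Glo, 20 min at room temperature) served as the read-out of viable BJ cells after 40 hours of compound treatment. Responses were scaled between DMSO and 100 uM tamoxifen, and AC50 values were obtained by Hill modeling.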
(In general: In qHTS, concentration-response curves come from the screen itself.)

Experiment [2] is described as follows: Cell Viability - Jurkat (AID 426;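 active = dose-dependent loss of cell ATP signal giving a full or clear fitted curve, ranked by lower potency value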;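 also: potency is read from the fitted curve at half-maximal effect; cells exposed to compound for 40 hours at 37 °C before ATP read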). Particulars: qHTS. A digest of the protocol: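 Luminescent ATP read-out (CellTiter-Glo, 20 min at room temperature) after 40 hr compound exposure at 37 °C of Jurkat E6-1 cells, 5000/well. Decreased ATP taken as cytotoxicity; AC50 from standard Hill equation.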
Experiment [3] in a line: Cell Viability - HepG2 (AID 433; calls by dose curve; also: potency is read from the fitted curve at half-maximal effect). Particulars: qHTS. Summed up:
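ATP luminescence (CellTiter-Glo) after 40 h compound exposure, 37 °C, HepG2, 1500 cells/well, complete medium. Normalized: DMSO = basal, 100 uM tamoxifen = 100% inhibition. AC50 via standard Hill equation.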

The nature of experiment [4]: Cell Viability - MRC5 (AID 434; calls by dose curve;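 also: potency is read from the fitted curve at half-maximal effect; cells exposed to compound for 40 hours at 37 °C; potency reflects cytotoxicity seen as loss of intracellular ATP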). Particulars: MRC5 lung fibroblast viability, qHTS. Summed up: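 ATP luminescence read-out (CellTiter-Glo, 20 min RT) after 40 hr, 37 °C compound exposure of 1500 MRC5 cells/well. Data normalized to DMSO (basal) and 100 uM tamoxifen (100% inhibition); AC50 from standard Hill equation.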
For experiment [5], the target named is Mitogen-activated protein kinase 10 (Mus musculus) (UniProt Q61831). Put plainly: JNK3 AlphaScreen Assay (AID 530; active = well fitted curve in either direction with a large enough effect, not every such curve was filed as active;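 also: kinase came from lysate of stimulated human HepG2 cells; signal reports phosphorylation of biotinylated GST-cJun 1-79 at Ser73 with 10 µM ATP; % is scaled to controls: 0 for no effect and ±100 for the full control effect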). Summed up:
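HepG2 lysate (IL-1b/TNFa pre-activated) + biotin-GST-cJun 1-79 + anti-pSer73 cJun; cpd titration, 15 min RT; ATP 10 uM start; Tris pH 7.6, MgCl2, DTT, vanadate; beads in EDTA buffer; AlphaScreen.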

Experiment [6] can be described thus: Cell Viability - N2a (AID 540).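 Also: plate controls were DMSO alone for no effect and tamoxifen control for full effect; nearly all actives have a fitted effect of over 45% in size.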 Particulars: N2a mouse neuroblastoma cell viability; at 92.2 µM (top of the series). Summed up:
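N2a mouse neuroblastoma, 1500 cells/well, 5 hr settle; compound 40 hr, 37 °C; CellTiter-Glo 20 min RT; luminescence; Hill-fit AC50.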

Experiment [7] can be described thus: Cell Viability - HUV-EC-C (AID 542). Also: % is scaled to controls: 0 for no effect and ±100 for the full control effect; nearly all actives have a fitted effect of over 35% in size. Summed up:
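Luminescent ATP read-out (CellTiter-Glo, 20 min room temperature) after 40 hr compound treatment of HUV-EC-C cells at 37 °C. Concentration-response data fitted with the standard Hill equation to give AC50; tamoxifen and doxorubicin served as positive controls.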

A short description of experiment [8]: Cell Viability - Mesenchymal (AID 546).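 Also: cells exposed to compound for 40 hours before reading; 0% = DMSO only and -100% = 100 µM tamoxifen.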 A digest of the protocol:
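Human renal mesenchymal cells (glomerulus-derived), 1000 cells/well, 5 hr 37 °C pre-incubation; compound 40 hr, 37 °C; CellTiter-Glo, 20 min RT; luminescence; AC50 via Hill equation.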

Experiment [9] is described as follows: Cellular Toxicity (caspase-3) HepG2 (AID 654).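 Also: cells exposed to compound for 16 hours before reading; 0% = DMSO alone and 100% = caspase signal from 100 µM tamoxifen.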 A digest of the protocol:
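Luminescent Caspase-Glo 3/7 readout after 16 hr compound exposure of human hepatocellular carcinoma HepG2 cells at 37 °C; qHTS concentration-response, normalized DMSO = 0%, 100 uM tamoxifen = 100%; AC50 by standard Hill equation.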

Experiment [10] can be described thus: Cellular Toxicity (caspase-3) HUV-EC-C (AID 656).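 Also: 0% = DMSO basal and 100% = 100 µM tamoxifen.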 A digest of the protocol: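 Luminescent caspase-3/7 activation (aminoluciferin substrate cleavage) in HUV-EC-C cells after 16 hr compound exposure, 37°C. Signal normalized to DMSO basal and 100 uM tamoxifen as 100%; AC50 from concentration-response fitted with the Hill equation.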
The nature of experiment [11]: Cellular Toxicity (caspase-3) SHSY5Y (AID 657).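 Also: cells exposed to compound for 16 hours at 37 °C.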 A digest of the protocol:
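Luminescent caspase-3/7 readout (aminoluciferin release) in SH-SY5Y cells after 16 h compound exposure in complete medium. Activity scaled between DMSO basal and 10 uM staurosporine as 100%; concentration-response fitted to Hill equation for AC50.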

Experiment [12] is described as follows: Cellular Toxicity (caspase-3) BJ (AID 658).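 Also: cells exposed to compound for 16 hours; 0% = DMSO basal and 100% = 10 µM staurosporine.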 Summed up: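 qHTS, BJ fibroblasts, 1000 cells/well; 5 hr preincubation, 16 hr compound, 37 °C; Caspase-Glo 3/7 reagent, 1 hr RT; luminescence. DMSO = 0%, 10 uM staurosporine = 100%. Hill-equation AC50.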
A short description of experiment [13]: Cellular Toxicity (caspase-3) MRC-5 (AID 659).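 Also: 0% = DMSO basal and 100% = 10 µM staurosporine.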 A digest of the protocol: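 MRC-5 fibroblasts, 1500/well; 16 h cpd, 37 °C; Caspase-Glo 3/7, 1 h RT; lumi read. Norm: DMSO = 0%, 10 uM staurosporine = 100%. Hill-fit AC50 from qHTS conc-response.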
Experiment [14] in a line: Cellular Toxicity (caspase-3) Mesangial (AID 660).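 Also: combined caspase 3 and 7 activity read by Caspase-Glo luminescence; cells exposed to compound for 16 h before the caspase read.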 A digest of the protocol:
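Luminescent Caspase-Glo 3/7 readout (aminoluciferin substrate cleavage, 20 min RT) after 16 h compound exposure at 37 °C of normal human mesangial cells. Signal increase normalized between DMSO basal and 100 uM tamoxifen; Hill-equation AC50.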

Experiment [15] is described as follows: Cellular Toxicity (caspase-3) SK-N-SH (AID 661).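 Also: cells exposed to compound for 16 hours; 0% = DMSO basal and 100% = 10 µM staurosporine.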 A digest of the protocol: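 Luminescent Caspase-Glo 3/7 read-out after 16 hr compound exposure of SK-N-SH neuroblastoma cells at 37 °C. Signal increase normalized to DMSO (basal) and 10 uM staurosporine (100%); AC50 from Hill equation fits of qHTS concentration-response data.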
Experiment [16] is described as follows: Cellular Toxicity (caspase-3) H-4-II-E (AID 663).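 Also: cells exposed to compound for 16 hr before readout; 0% = DMSO basal and 100% = 100 µM tamoxifen.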 Summed up: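 H-4-II-E rat hepatoma, 1500 cells/well, 5 hr settle at 37 °C; compound 16 hr, 37 °C, complete medium; Caspase-Glo 3/7, 20 min RT; luminescence. DMSO = 0%, 100 uM tamoxifen = 100%; Hill-equation AC50.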
A short description of experiment [17]: Cellular Toxicity (caspase-3) N2a (AID 665).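 Also: compound exposure lasted 16 h at 37 °C before readout.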 Summed up:
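Luminescent Caspase-Glo 3/7 readout in N2a mouse neuroblastoma cells after 16 h compound exposure at 37 °C. Signal scaled to DMSO (basal) and 10 uM staurosporine (100%). Concentration-response fitted with Hill equation for AC50.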

A short description of experiment [18]: Cellular Toxicity (caspase-3) NIH 3T3 (AID 666).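 Also: 0% = DMSO basal and 100% = 100 µM tamoxifen stimulation.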 Summed up:
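NIH 3T3, 1000 cells/well, 5 hr settle then 16 hr compound at 37°C; Caspase-Glo 3/7, 20 min RT, luminescence. DMSO = basal, 100 uM tamoxifen = 100%. Hill-equation AC50, qHTS.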

A short description of experiment [19]: Cellular Toxicity (caspase-3) Renal Proximal Tubule (AID 667).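 Also: cells exposed to compound for 16 hours at 37 °C before detection; 0% = DMSO basal and 100% = 10 µM staurosporine.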 A digest of the protocol: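 Luminescent caspase 3/7 signal from peptide-aminoluciferin cleavage measures apoptosis in freshly isolated rat kidney proximal tubule cells after 16 h compound exposure. Concentration-response data are normalized to DMSO and 10 uM staurosporine, and AC50 values come from Hill equation fits.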

Experiment [20] can be described thus: Cell Viability - LYMP2-001 (AID 921).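 Also: cells exposed to compound for 24 h at 37 °C; 0% = DMSO only and full inhibition = tetraoctylammonium bromide control wells; nearly all actives have a fitted effect of over 70% in size.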 Summed up:
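CellTiter-Glo luminescence (intracellular ATP) after 24 hr compound exposure at 37 C, 2500 lymphoblastoid cells/well in complete medium. AC50 fitted with standard Hill equation; tetraoctylammonium bromide positive control.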

The nature of experiment [21]: Confirmation and Secondary Assay for Modulators of Hemoglobin Beta Chain Splicing at IVS2 705 locus (AID 930).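 Also: HeLa cells stably expressing the EGFP-705 splicing reporter; % of control where 0% means no effect.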 Summed up: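 Restored EGFP fluorescence after 2-day compound exposure reports splicing correction in IVS2-705 EGFP reporter HeLa cells; positive control was 500 nM splice-blocking PNA oligo. Signal measured as well total peak GFP intensity (488 nm excitation).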

The nature of experiment [22]: MultiTox-Fluor Cytotoxicity Assay - LYMP1-001 - Dead Cells (AID 946).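 Also: 0% = DMSO and 100% = tetraoctylammonium bromide.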 A digest of the protocol:
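AC50 from Hill fit of concentration-response; data normalized to DMSO (basal) and 15 uM tetraoctylammonium bromide (100%). LYMP1-001 lymphoblastoid cells, 2500/well, 16 hr compound at 37 C; dead-cell protease fluorescence, Ex/Em 485/520.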

SMILES strings stand for the structures. A number with no mark means an inactive call. Results filed as inconclusive are left out. Calls of active or inactive are those of the source. Unless noted, calls follow the shape of the dose curve; as a rule, active = well fitted curve in the direction sought with a large enough effect; inconclusive = small, poorly fitted or top-dose-only effect, or another doubt; inactive = no such curve, though single readings can be large; an effect the other way counts as inactive or inconclusive.

Regarding `Oc1c(Cl)c(Cl)c(Cl)c(Cl)c1Cl`, the Potency in experiment [1] was above 92 µM; in experiment [2], 47.6 µM (active); in [3] it was above 92 µM; in experiment [4] it was above 92 µM. Besides, the compound was called inactive in [5], in [7], in experiment [8], in [9], in experiment [10] and in experiment [11]. The outcome in experiment [12], in experiment [13], in [14], in [15], in [16] and in [17] was inactive. The compound was classed as inactive in experiment [18], in experiment [19], in experiment [20] and in experiment [21]. Besides, the activity change, negative = cytotoxicity in [6] is -109% (active). The Potency result in [22] is “inactive”.
